{"source": "patent US20230313203", "about": "“FLUOROARABINO NUCLEIC ACID (FANA) […] THAT BIND SARS-2 RECEPTOR BINDING DOMAIN AND BLOCK BINDING TO THE ACE2 […] RECEPTOR” (University of Maryland, College Park, published 2023)", "target": "SARS-CoV-2 spike receptor binding domain (Wuhan) (SARS-CoV-2, UniProt P0DTC2 P0DTC2:319-541)", "test": "inhibition", "conditions": "XNA; first 20 nt DNA, rest FANA (SEQ ID NO 3)", "note": "Potency and affinity values are given separately."}
{"sequence": "AAAAGGTAGTGCTGAATTCGUCGAACUAAUCCGAAUUGAUGGCAUAAAAAGCAUGUUUAGUUCGCUAUCCAGUUGGCCU", "values": [{"measurement": "binding signal", "result": "~3", "unit": "fold weaker"}]}
